Results filed as inconclusive are left out. Calls of active or inactive are those of the source. Calls come from the whole dose curve; as a rule, active = well fitted curve in the direction sought with a large enough effect; inconclusive = small, poorly fitted or top-dose-only effect, or another doubt; inactive = no such curve, though single readings can be large or run the other way.
Biological target: Pyruvate kinase PKLR (Homo sapiens) (UniProt P30613)
Assay: Confirmation Concentration-Response Assay for Activators of Human Reticulocyte Pyruvate Kinase
Settings: purified hPK-R, Kinase-Glo ATP luminescence, 1 h; series mostly up to 57.5 µM
Description: Confirmatory assay NIH Chemical Genomics Center [NCGC] Wael M. Rabeh, Lyudmila Nedyalkova and Hee-Wan Park [Structural Genomics Consortium, 100 College St. Toronto, Ontario, Canada] NCGC Assay Overview: Human pyruvate kinase reticulocyte (hPK-R) enzyme was supplied as a highly purified (>95% pure) preparation from Structural Genomics Consortium in Toronto (Ontario, Canada) and assayed for its ability to generate ATP from ADP using phosphoenolpyruvate (PEP) as a substrate. ATP generation was detected in a coupled reaction by luciferase-mediated luminescence, an ATP-dependent process. Pyruvate kinase substrates, PEP and ADP, were present in the assay at Km and approximately 10-fold below Km respectively. The enzyme was assayed at an intermediate level of activity to screen for both inhibitors and activators.
NCGC Assay Protocol Summary for R-isoform Three uL of substrate mix (at r.t.) in assay buffer (50 mM Imidazole pH7.2, 50 mM KCl, 7 mM MgCl2, 0.01% Tween 20, 0.05% BSA) was dispensed into white solid bottom 1,536 well microtiter plates so that the final concentrations of substrates in the assay were 0.1 mM ADP and 0.5 mM PEP. 23 nL of compound were delivered by a pin tool and 1 uL of enzyme mix (final concentration of 0.1 nM) in assay buffer (4 degree Celsius) was added. Plates were incubated at room temperature for 1 hour. Two uL of detection mix (Kinase-Glo, Promega; at 4 degree Celsius protected from light) was added and luminescence read by a ViewLux (Perkin Elmer) at 1 second exposure/plate. Data were normalized to the uninhibited (row 31). Additionally, a no enzyme and 5-fold enzyme control was dispensed in row 32, split equally between the two conditions.

Pyruvate kinase PKLR (Homo sapiens), sequence (P30613 whole entry, looked up): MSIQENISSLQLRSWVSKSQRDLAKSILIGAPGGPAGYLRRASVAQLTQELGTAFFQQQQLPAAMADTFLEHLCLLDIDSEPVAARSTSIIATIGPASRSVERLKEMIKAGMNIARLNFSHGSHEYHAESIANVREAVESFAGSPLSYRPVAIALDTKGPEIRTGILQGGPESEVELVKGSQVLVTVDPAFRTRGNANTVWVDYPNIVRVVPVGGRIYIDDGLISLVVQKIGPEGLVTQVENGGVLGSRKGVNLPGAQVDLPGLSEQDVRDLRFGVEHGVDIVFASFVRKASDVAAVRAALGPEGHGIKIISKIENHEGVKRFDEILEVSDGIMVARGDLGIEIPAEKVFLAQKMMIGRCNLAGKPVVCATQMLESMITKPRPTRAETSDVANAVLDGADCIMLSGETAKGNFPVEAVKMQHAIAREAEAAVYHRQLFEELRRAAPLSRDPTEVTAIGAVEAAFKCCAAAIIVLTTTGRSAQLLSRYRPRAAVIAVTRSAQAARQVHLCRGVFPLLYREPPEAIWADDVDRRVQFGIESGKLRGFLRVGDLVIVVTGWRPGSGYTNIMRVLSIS

Potency, inactive:
COc1ccc(S(=O)(=O)N2CCN(S(=O)(=O)c3c(F)cccc3F)CC2)cc1
N#Cc1ccc(S(=O)(=O)N2CCN(S(=O)(=O)c3ccc4c(c3)OCCO4)CC2)cc1
O=C(c1ccc2c(c1)OCCO2)N1CCN(S(=O)(=O)c2c(F)cccc2F)CC1
Cc1cc2c(s1)c1cnn(Cc3ccc(Cl)cc3)c(=O)c1n2C
COc1ccc(Cn2ncc3c4sc(C)cc4n(C)c3c2=O)cc1
Cc1cc2c(s1)c1cnn(Cc3ccccc3F)c(=O)c1n2C(C)C
O=S(=O)(c1ccc(Cl)cc1)N1CCN(S(=O)(=O)c2ccc3c(c2)OCCO3)CC1
COc1ccc(S(=O)(=O)N2CCN(S(=O)(=O)c3ccc(OC)cc3)CC2)cc1
Cc1cc2c(s1)c1cnn(Cc3ccccc3)c(=O)c1n2C
CC(=O)c1cc2c(s1)c1cnn(Cc3ccccc3F)c(=O)c1n2C
O=C(CN1C(=O)N/C(=C\c2cccn2-c2cccc(C(=O)O)c2)C1=O)Nc1ccccc1F
Cn1c2ccsc2c2cnn(Cc3ccccc3F)c(=O)c21
Cc1cc2c(s1)c1cnn(Cc3ccc(F)cc3)c(=O)c1n2C
O=S(=O)(c1ccc2c(c1)OCCO2)N1CCN(S(=O)(=O)c2cccc[n+]2[O-])CC1
O=S(=O)(c1cccc(C(F)(F)F)c1)N1CCN(S(=O)(=O)c2ccc3c(c2)OCCO3)CC1
Cc1cc2c(s1)c1cnn(Cc3cccc(Cn4ncc5c6sc(C)cc6n(C)c5c4=O)c3F)c(=O)c1n2C
Cc1cc2c(s1)c1cnn(Cc3ccccc3Cl)c(=O)c1n2C
COc1cc2c(s1)c1cnn(Cc3ccccc3F)c(=O)c1n2C
COC(=O)c1cc2c(s1)c1cnn(Cc3ccccc3F)c(=O)c1n2C
CCCc1cc(F)c(S(=O)(=O)N2CCN(S(=O)(=O)c3ccc4c(c3)OCCO4)CC2)cc1F
CCc1cc2c(s1)c1cnn(Cc3ccccc3F)c(=O)c1n2C
Cc1cc2c(s1)c1cnn(Cc3ccc(S(C)(=O)=O)cc3)c(=O)c1n2C
Cc1ccc(Cn2ncc3c4sc(C)cc4n(C)c3c2=O)cc1
